Assay results published in PubChem BioAssay (Tox21).
Records with an inconclusive call do not appear. Active and inactive are the calls of the source. Unless noted, calls follow the shape of the dose curve; as a rule, active = well fitted curve in the direction sought with a large enough effect in the repeat runs; inconclusive = weak or mixed curves; inactive = no such curve, though single readings can be large; an effect the other way counts as inactive or inconclusive.

What was measured:
[1] = qHTS assay to identify small molecule agonists of H2AX (AID 1224845; active = well fitted activation curve with a large enough effect in the signal ratio in the repeat runs, not every such curve was filed as active; the % refers to the signal ratio)
Summary of the method: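 Wild-type CHO-K1 cells plated overnight, then exposed 3 hr at 37C to compounds at 15 concentrations (0.76% DMSO). Lysed, then HTRF anti-pH2AX(S139)-cryptate/anti-H2AX-d2 detection after 24 hr at room temperature; emissions 665 and 620 nm.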

[2] = qHTS assay to identify small molecule agonists of the hypoxia (HIF-1) signaling pathway (AID 1224846; active = well fitted activation curve with a large enough effect in the signal ratio in the repeat runs, not every such curve was filed as active; the % refers to the signal ratio)
Summary of the method: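 Reporter induction in HRE-bla ME-180 cells is taken as agonism: cells sit 5 hrs after plating, receive compounds or DMSO only, incubate 17 hrs at 37C under 5% CO2, and are loaded with CCF4-AM for beta-lactamase FRET measurement.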

[3] = qHTS assay to identify small molecule agonists of H2AX - cell viability counter screen (AID 1224847; calls by dose curve; also: top concentration of the series differs between compounds; nearly all actives have a fitted effect of over 30% in size)
Summary of the method: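 After overnight plating of 1000 CHO-K1 cells per well, a 15-concentration compound series was applied for 3 hr at 37C. Luminescence from CellTiter-Glo, read following 30 min at room temperature, reflected cell viability.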

[4] = qHTS RealTime-Glo MT Cell Viability Assay in HepG2 cells - 24 hour (AID 1224867); also: nearly all actives have a fitted effect of over 50% in size
Summary of the method: (§1)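 Viability was tracked continuously by NanoLuc luminescence from prosubstrate reduced by living HepG2 cells, at successive time points over 40 h of compound exposure. Cells with reagent were preincubated 5 h at 37 °C before compound addition.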

[5] = qHTS RealTime-Glo MT Cell Viability Assay in HEK293 cells - 32 hour (AID 1224868); also: top concentration of the series differs between compounds; nearly all actives have a fitted effect of over 50% in size
Summary of the method: (§2)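 Viability tracked continuously by luminescence as live cells reduce a prosubstrate for NanoLuc; HEK293 cells preincubated 5 h, compound-treated at 37 C, and read at 0, 8, 16, 24, 32 and 40 h.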

[6] = A CellTox Green Cytotoxicity Assay to monitor cytotoxicity in HEK293 cells - 0 hour (AID 1224869); also: nearly all actives have a fitted effect of over 50% in size
Summary of the method: (§3)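 Tox21 screen in HEK293: membrane-impermeant cyanine dye fluoresces on binding dead-cell DNA; compound pinned 5 h post-seeding, plates held at 37 C, signal read repeatedly through 40 h.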

[7] = qHTS RealTime-Glo MT Cell Viability Assay in HepG2 cells - 40 hour (AID 1224870); also: nearly all actives have a fitted effect of over 50% in size
Summary of the method: (§4)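 HepG2 cells mixed with RealTime-Glo MT reagents (NanoLuc plus cell-permeant prosubstrate) were seeded at 600 cells/well, incubated 5 h at 37 C/5% CO2, then pinned with compounds in DMSO; nonlytic luminescence tracked viability during 40 h treatment.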

[8] = A CellTox Green Cytotoxicity Assay to monitor cytotoxicity in HEK293 cells - 40 hour (AID 1224871); also: nearly all actives have a fitted effect of over 45% in size
Summary of the method: as §3

[9] = qHTS RealTime-Glo MT Cell Viability Assay in HEK293 cells - 16 hour (AID 1224872)
Summary of the method: as §2

[10] = qHTS RealTime-Glo MT Cell Viability Assay in HepG2 cells - 8 hour (AID 1224873); also: nearly all actives have a fitted effect of over 55% in size
Summary of the method: as §4

[11] = qHTS RealTime-Glo MT Cell Viability Assay in HEK293 cells - 40 hour (AID 1224874); conditions: RealTime-Glo luminescence; max response: hits give low values; also: nearly all actives have a fitted effect of over 50% in size
Summary of the method: (§5)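 HEK293 + NanoLuc + prosubstrate, 600 cells/well; 5 h, 37 C/5% CO2; compound 23 nL in DMSO by pintool; 37 C; luminescence read at 0, 8, 16, 24, 32 and 40 h time points.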

[12] = A CellTox Green Cytotoxicity Assay to monitor cytotoxicity in HEK293 cells - 24 hour (AID 1224875); also: series mostly up to about 77 µM; nearly all actives have a fitted effect of over 45% in size
Summary of the method: as §3

[13] = A CellTox Green Cytotoxicity Assay to monitor cytotoxicity in HepG2 cells - 16 hour (AID 1224876); also: nearly all actives have a fitted effect of over 45% in size
Summary of the method: (§6)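 Measurements at 0, 8, 16, 24, 32 and 40 h of treatment captured CellTox Green fluorescence in HepG2 cells that had been co-plated with reagent and preincubated 5 h at 37 C/5% CO2.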

[14] = qHTS RealTime-Glo MT Cell Viability Assay in HepG2 cells - 32 hour (AID 1224877); also: nearly all actives have a fitted effect of over 55% in size
Summary of the method: as §1

[15] = A CellTox Green Cytotoxicity Assay to monitor cytotoxicity in HepG2 cells - 40 hour (AID 1224879); also: nearly all actives have a fitted effect of over 40% in size
Summary of the method: as §6

[16] = A CellTox Green Cytotoxicity Assay to monitor cytotoxicity in HEK293 cells - 32 hour (AID 1224881); also: nearly all actives have a fitted effect of over 40% in size
Summary of the method: as §3

[17] = A CellTox Green Cytotoxicity Assay to monitor cytotoxicity in HepG2 cells - 24 hour (AID 1224878); also: nearly all actives have a fitted effect of over 45% in size
Summary of the method: as §6

[18] = qHTS RealTime-Glo MT Cell Viability Assay in HEK293 cells - 0 hour (AID 1224880)
Summary of the method: as §5
% is scaled to controls: 0 for no effect and ±100 for the full control effect.

CC(=O)Nc1ccc(OCC(O)CNC(C)C)cc1 (stereo not given)
inactive: Potency [1] | outcome [2] | outcome [3] | outcome [4] | Potency [5] | outcome [6] | Potency [7] | Potency [8] | Potency [9] | outcome [10] | max response [11] -1.7% | outcome [12] | outcome [13] | Potency [14] | Potency [15] | outcome [16]

CCN(CC#N)c1cccc(C)c1
inactive: Potency [1] | outcome [2] | outcome [3] | outcome [4] | Potency [5] | outcome [6] | Potency [7] | Potency [8] | Potency [9] | outcome [10] | max response [11] 13% | outcome [12] | outcome [13] | Potency [14] | outcome [17] | Potency [18] | outcome [16]

C=CC(=O)OCCCl
inactive: Potency [1] | outcome [2] | outcome [3] | outcome [4] | Potency [5] | outcome [6] | Potency [7] | Potency [8] | Potency [9] | outcome [10] | max response [11] 21% | outcome [12] | outcome [13] | Potency [14] | Potency [15] | Potency [18] | outcome [16]

O=C1CCCCCCCCCCCCCCO1
inactive: Potency [1] | outcome [2] | outcome [3] | outcome [4] | Potency [5] | outcome [6] | Potency [7] | Potency [8] | Potency [9] | outcome [10] | max response [11] 0.109% | outcome [12] | outcome [13] | Potency [14] | Potency [15] | outcome [16]

Cc1ncc([C@@H](CCCCCCc2ccc3c(n2)NCCC3)CC(=O)O)cn1
inactive: Potency [1] | outcome [2] | outcome [3] | outcome [4] | Potency [5] | outcome [6] | Potency [7] | Potency [8] | Potency [9] | outcome [10] | max response [11] 4.72% | outcome [12] | outcome [13] | Potency [14] | Potency [15] | Potency [18] | outcome [16]

CN(C)CCCN(C)CCCN(C)C
inactive: Potency [1] | outcome [2] | outcome [3] | outcome [4] | Potency [5] | outcome [6] | Potency [7] | Potency [8] | Potency [9] | outcome [10] | max response [11] -6.89% | outcome [13] | Potency [14] | outcome [17] | Potency [15] | Potency [18] | outcome [16]

O=C(O)CNC(=O)c1ccc(CO)o1
inactive: Potency [1] | outcome [2] | outcome [3] | outcome [4] | Potency [5] | outcome [6] | Potency [7] | Potency [8] | Potency [9] | outcome [10] | max response [11] 3.96% | outcome [12] | outcome [13] | Potency [14] | outcome [17] | Potency [18] | outcome [16]

C=C(C)C(=O)OCC1CCCO1 (stereo not given)
inactive: Potency [1] | outcome [2] | outcome [3] | outcome [4] | Potency [5] | outcome [6] | Potency [7] | Potency [8] | Potency [9] | outcome [10] | max response [11] 7.57% | outcome [13] | Potency [14] | outcome [17] | Potency [15] | Potency [18] | outcome [16]

CC(C)CCCO
inactive: Potency [1] | outcome [2] | outcome [3] | outcome [4] | Potency [5] | outcome [6] | Potency [7] | Potency [8] | Potency [9] | outcome [10] | max response [11] 9.91% | outcome [12] | outcome [13] | Potency [14] | outcome [17] | Potency [15] | Potency [18] | outcome [16]

CC(=O)N[C@H]1[C@H]([C@H](O)[C@H](O)CO)OC(C(=O)O)=C[C@@H]1N=C(N)N
inactive: Potency [1] | outcome [2] | outcome [3] | outcome [4] | Potency [5] | outcome [6] | Potency [7] | Potency [8] | Potency [9] | outcome [10] | max response [11] 2.18% | outcome [13] | Potency [14] | outcome [17] | Potency [15] | Potency [18] | outcome [16]

CC1CCC(CO)CC1 (stereo not given)
inactive: Potency [1] | outcome [2] | outcome [3] | outcome [4] | Potency [5] | outcome [6] | Potency [7] | Potency [8] | Potency [9] | outcome [10] | max response [11] 9.47% | outcome [12] | outcome [13] | Potency [14] | outcome [17] | Potency [15] | outcome [16]

C=COC(=O)C(C)(CC)CCC(C)C (stereo not given)
inactive: Potency [1] | outcome [2] | outcome [3] | outcome [4] | Potency [5] | outcome [6] | Potency [7] | Potency [8] | Potency [9] | outcome [10] | max response [11] 0.193% | outcome [12] | outcome [13] | Potency [14] | outcome [17] | Potency [15] | Potency [18] | outcome [16]

CC(CC=O)CC(C)(C)C (stereo not given)
inactive: Potency [1] | outcome [2] | outcome [3] | outcome [4] | Potency [5] | outcome [6] | Potency [7] | Potency [8] | Potency [9] | outcome [10] | max response [11] -0.119% | outcome [12] | outcome [13] | Potency [14] | outcome [17] | Potency [15] | outcome [16]

N[C@@H](CCC(=O)O)C(=O)O
inactive: Potency [1] | outcome [2] | outcome [3] | outcome [4] | Potency [5] | outcome [6] | Potency [7] | Potency [8] | Potency [9] | outcome [10] | max response [11] -0.971% | outcome [13] | Potency [14] | outcome [17] | Potency [15] | Potency [18] | outcome [16]

Nc1ccncc1N
inactive: Potency [1] | outcome [2] | outcome [3] | outcome [4] | Potency [5] | outcome [6] | Potency [7] | Potency [8] | Potency [9] | outcome [10] | max response [11] 13% | outcome [12] | outcome [13] | Potency [14] | Potency [15] | Potency [18] | outcome [16]
